# Test results: PubChem BioAssay (Tox21)
# Results filed as inconclusive are left out. Where a call stands in place of a potency, no number is given. The source holds several records for some structures; these can differ, active in one and inactive in another. Active and inactive are the calls of the source. Calls come from the whole dose curve; as a rule, active = well fitted curve in the direction sought with a large enough effect in the repeat runs; inconclusive = weak or mixed curves; inactive = no such curve, though single readings can be large; an effect the other way counts as inactive or inconclusive.
# Experiment: qHTS RealTime-Glo MT Cell Viability Assay in HepG2 cells - 0 hour (AID 1224889); note: nearly all actives have a fitted effect of over 50% in size
# Conditions: RealTime-Glo luminescence; series mostly up to 76.8 µM
# In short: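 HepG2 cells (600/well) were dispensed with RealTime-Glo reagents, incubated 5 h at 37 °C, then treated with compounds in DMSO for up to 40 h. Nonlytic NanoLuc luminescence reflecting viable cells was read at each stated time point.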
row,SMILES,outcome
1,[N-]=[N+]=CC(=O)OC[C@H](N)C(=O)O,inactive
2,CCOP(=S)(OCC)Oc1ccc([N+](=O)[O-])cc1,inactive
3,Cl[C@H]1OCCO[C@@H]1Cl,inactive
4,Nc1ccc(N)cc1,inactive
5,CCCCCCCCCCCCCCCCCC(=O)O,inactive
6,O=C(O)CCCc1ccc(N(CCCl)CCCl)cc1,inactive
7,OC[C@@H](O)[C@H]1O[C@@H]2O[C@H](C(Cl)(Cl)Cl)O[C@@H]2[C@H]1O,inactive
8,CC(C)c1cccc(C(C)C)c1O,inactive
9,CC(C)CCCCCCOC(=O)c1ccccc1C(=O)OCCCCCCC(C)C,inactive
10,O=P1(NCCCl)OCCCN1CCCl (stereo not drawn),inactive
11,CNC(=O)O/N=C(\SC)C(=O)N(C)C,inactive
12,O=C(O)Cc1ccccc1,inactive
13,N#Cc1cccc(C#N)c1,inactive
14,Oc1c(Br)cc(Br)cc1Br,inactive
15,c1ccc2c(c1)CCCC2,inactive
16,O=[N+]([O-])c1ccc(Cl)cc1,inactive

row,SMILES,outcome
1,C/C=C/c1ccc2c(c1)OCO2,inactive
2,CN(C)C(=O)C(c1ccccc1)c1ccccc1,inactive
3,CC12CC1(C)C(=O)N(c1cc(Cl)cc(Cl)c1)C2=O (stereo not drawn),inactive
4,Cc1ccccc1N,inactive
5,Clc1cnc(Oc2ccc(Oc3ncc(Cl)cc3Cl)cc2)c(Cl)c1,inactive
6,CC(=O)/C=C/c1ccccc1,inactive
7,CC(=O)C1CCOC1=O (stereo not drawn),inactive
8,Cc1ccc(N=C=O)cc1N=C=O,inactive
9,C=CC(=O)OCCCCCC(C)C,inactive
10,COC(=O)Nc1cccc(OC(=O)Nc2cccc(C)c2)c1,inactive
11,O=S(=O)(O)OOS(=O)(=O)O,inactive
12,Cc1ccc(N)cc1,inactive
13,CC[N+](=O)[O-],inactive
14,CN1C(=O)CCS(=O)(=O)C1c1ccc(Cl)cc1 (stereo not drawn),inactive
15,C=CC(=O)OCC(CC)CCCC (stereo not drawn),inactive

# Experiment: A CellTox Green Cytotoxicity Assay to monitor cytotoxicity in HepG2 cells - 8 hour (AID 1224890); note: nearly all actives have a fitted effect of over 45% in size; note: potency is the fitted concentration of half-maximal effect
# Conditions: CellTox Green fluorescence; series mostly up to 76.8 µM
# In short: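 HepG2 cells, 600/well, preincubated 5 h with CellTox Green dye, then exposed to Tox21 compounds in DMSO at 37 C for up to 40 h. Dead-cell DNA fluorescence read at the indicated time point.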
row,SMILES,Potency
1,[N-]=[N+]=CC(=O)OC[C@H](N)C(=O)O,38.9 µM (active) and inactive
2,CCOP(=S)(OCC)Oc1ccc([N+](=O)[O-])cc1,inactive
3,Cl[C@H]1OCCO[C@@H]1Cl,inactive
4,Nc1ccc(N)cc1,inactive
5,CCCCCCCCCCCCCCCCCC(=O)O,inactive
6,O=C(O)CCCc1ccc(N(CCCl)CCCl)cc1,inactive
7,OC[C@@H](O)[C@H]1O[C@@H]2O[C@H](C(Cl)(Cl)Cl)O[C@@H]2[C@H]1O,inactive
8,CC(C)c1cccc(C(C)C)c1O,43.6 µM (active) and inactive
9,CC(C)CCCCCCOC(=O)c1ccccc1C(=O)OCCCCCCC(C)C,inactive
10,O=P1(NCCCl)OCCCN1CCCl (stereo not drawn),inactive
11,CNC(=O)O/N=C(\SC)C(=O)N(C)C,inactive
12,O=C(O)Cc1ccccc1,inactive
13,N#Cc1cccc(C#N)c1,inactive
14,Oc1c(Br)cc(Br)cc1Br,inactive
15,c1ccc2c(c1)CCCC2,inactive
16,O=[N+]([O-])c1ccc(Cl)cc1,inactive

row,SMILES,Potency
1,C/C=C/c1ccc2c(c1)OCO2,inactive
2,CN(C)C(=O)C(c1ccccc1)c1ccccc1,inactive
3,CC12CC1(C)C(=O)N(c1cc(Cl)cc(Cl)c1)C2=O (stereo not drawn),inactive
4,Cc1ccccc1N,inactive
5,Clc1cnc(Oc2ccc(Oc3ncc(Cl)cc3Cl)cc2)c(Cl)c1,inactive
6,CC(=O)/C=C/c1ccccc1,inactive
7,CC(=O)C1CCOC1=O (stereo not drawn),inactive
8,Cc1ccc(N=C=O)cc1N=C=O,inactive
9,C=CC(=O)OCCCCCC(C)C,inactive
10,COC(=O)Nc1cccc(OC(=O)Nc2cccc(C)c2)c1,inactive
11,O=S(=O)(O)OOS(=O)(=O)O,inactive
12,Cc1ccc(N)cc1,inactive
13,CC[N+](=O)[O-],inactive
14,CN1C(=O)CCS(=O)(=O)C1c1ccc(Cl)cc1 (stereo not drawn),inactive
15,C=CC(=O)OCC(CC)CCCC (stereo not drawn),inactive

# Experiment: qHTS assay to identify small molecule antagonists of the estrogen receptor alpha (ER-alpha) signaling pathway using the BG1 cell line in the presence of 0.1 nM 17-beta-estradiol - cell viability counter screen (AID 1259241); note: nearly all actives have a fitted effect of over 40% in size
# Conditions: VM7Luc4E2 (BG1) viability, CellTiter-Fluor protease, 22 h, 0.1 nM estradiol agonist added; series mostly up to 92.4 µM
# In short: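 VM7Luc4E2 cells (endogenous full-length ER-alpha, 4xERE-luciferase), cultured 5 days in charcoal-stripped serum, exposed to compounds with 0.1 nM 17beta-estradiol (final) for 22 hr at 37C. Viability read in same wells as live-cell protease fluorescence after 30 min.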
row,SMILES,outcome
1,[N-]=[N+]=CC(=O)OC[C@H](N)C(=O)O,inactive
2,CCOP(=S)(OCC)Oc1ccc([N+](=O)[O-])cc1,inactive
3,Cl[C@H]1OCCO[C@@H]1Cl,inactive
4,Nc1ccc(N)cc1,inactive
5,CCCCCCCCCCCCCCCCCC(=O)O,inactive
6,O=C(O)CCCc1ccc(N(CCCl)CCCl)cc1,inactive
7,OC[C@@H](O)[C@H]1O[C@@H]2O[C@H](C(Cl)(Cl)Cl)O[C@@H]2[C@H]1O,inactive
8,CC(C)c1cccc(C(C)C)c1O,inactive
9,CC(C)CCCCCCOC(=O)c1ccccc1C(=O)OCCCCCCC(C)C,inactive
10,O=P1(NCCCl)OCCCN1CCCl (stereo not drawn),inactive
11,CNC(=O)O/N=C(\SC)C(=O)N(C)C,inactive
12,O=C(O)Cc1ccccc1,inactive
13,N#Cc1cccc(C#N)c1,inactive
14,Oc1c(Br)cc(Br)cc1Br,inactive
15,c1ccc2c(c1)CCCC2,inactive
16,O=[N+]([O-])c1ccc(Cl)cc1,inactive

row,SMILES,outcome
1,C/C=C/c1ccc2c(c1)OCO2,inactive
2,CN(C)C(=O)C(c1ccccc1)c1ccccc1,inactive
3,CC12CC1(C)C(=O)N(c1cc(Cl)cc(Cl)c1)C2=O (stereo not drawn),inactive
4,Cc1ccccc1N,inactive
5,Clc1cnc(Oc2ccc(Oc3ncc(Cl)cc3Cl)cc2)c(Cl)c1,inactive
6,CC(=O)/C=C/c1ccccc1,inactive
7,CC(=O)C1CCOC1=O (stereo not drawn),inactive
8,Cc1ccc(N=C=O)cc1N=C=O,inactive
9,C=CC(=O)OCCCCCC(C)C,inactive
10,COC(=O)Nc1cccc(OC(=O)Nc2cccc(C)c2)c1,inactive
11,O=S(=O)(O)OOS(=O)(=O)O,inactive
12,Cc1ccc(N)cc1,inactive
13,CC[N+](=O)[O-],inactive
14,CN1C(=O)CCS(=O)(=O)C1c1ccc(Cl)cc1 (stereo not drawn),inactive
15,C=CC(=O)OCC(CC)CCCC (stereo not drawn),inactive
